Source: PubChem BioAssay (National Center for Advancing Translational Sciences (NCATS))
KB-3-1 cytotox: KB-3-1 parental cell cytotoxicity | KB-3-1 viability, CellTiter-Glo ATP luminescence, 72 h | Potency, µM (highest dose often 46.1 µM), usual class: cytotoxic | hit rate 1.4% among 400,000 | AID 1347075; note: % is set by controls: 0 for no effect and ±100 for the full control effect; nearly all actives have a fitted effect of over 60% in size
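Cytotoxicity measured as CellTiter-Glo luminescence after 72 h at 37 C. Compound titrations were pinned onto drug-naive KB-3-1 parental adenocarcinoma cells grown in DMEM with 10% FBS, and normalized data fitted to concentration-response curves.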
MCF10A rerep: induces DNA re-replication in MCF 10a normal breast cells. hit rate 2.9% among 350,000. MCF 10A DNA re-replication, Hoechst nuclear intensity, 48 h. Potency, µM (top dose mostly 46.1 µM), for the others: at the highest dose activity, positive = re-replication, hits mostly activators. AID 624296; note: % of control where 0% means no effect; nearly all actives have a fitted effect of over 50% in size
SW480 rereplic: induces DNA re-replication in SW480 colon adenocarcinoma cells; SW480 DNA re-replication, Hoechst DNA content imaging, 48 h; Potency, µM (highest dose often 46.1 µM), for inactives: at the top dose re-replication activation, most hits filed as activators; hit rate 1.8% among 340,000; note: % of control where 0% means no effect; nearly all actives have a fitted effect of over 55% in size
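DNA re-replication was detected as more nuclei of elevated Hoechst intensity after 48 hr exposure to compound (23 nL pinned per well of 250 cells).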
VP16 counter: Gal4-VP16 reporter inhibition counter-screen. hit rate 3.5% among 310,000. Drosophila S2 Gal4-VP16 UAS-luciferase, luminescence, 20 h. AID 2546. Potency, µM (series often up to 53.6 µM), without a hit: at the highest dose activity, negative = inhibition, hits mostly inhibitors;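 note: Gal4-VP16 expression switched on by copper sulfate through the metallothionein promoter; % is set by controls: 0 for no effect and ±100 for the full control effect; nearly all actives have a fitted effect of over 50% in size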
KB-V1 MDR tox: KB-V1 MDR subline cytotoxicity | KB-V1 MDR cells viability, CellTiter-Glo, 72 h | Potency, µM (series often up to 46.1 µM), hits mostly cytotoxic | hit rate 3.4% among 400,000; note: % is set by controls: 0 for no effect and ±100 for the full control effect; nearly all actives have a fitted effect of over 60% in size
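Readout: CellTiter-Glo luminescence, 10 min after addition. Cells: KB-V1 MDR subline, 72 h at 37 degrees C with compound. Analysis: corrected, normalized data fitted to concentration-effect curves.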
RORgamma inh: blocks mouse ROR gamma transcriptional activity. Drosophila S2 Gal4-RORgamma UAS-luciferase reporter, 20 h. Potency, µM (doses to about 53.6 µM), without a hit: top-dose activity change, negative = inhibition, hits mostly inhibitors. hit rate 5.4% among 310,000. AID 2551; note: % is set by controls: 0 for no effect and ±100 for the full control effect; nearly all actives have a fitted effect of over 60% in size
Target sequence (P51450 whole entry, looked up, the tested form may be a part): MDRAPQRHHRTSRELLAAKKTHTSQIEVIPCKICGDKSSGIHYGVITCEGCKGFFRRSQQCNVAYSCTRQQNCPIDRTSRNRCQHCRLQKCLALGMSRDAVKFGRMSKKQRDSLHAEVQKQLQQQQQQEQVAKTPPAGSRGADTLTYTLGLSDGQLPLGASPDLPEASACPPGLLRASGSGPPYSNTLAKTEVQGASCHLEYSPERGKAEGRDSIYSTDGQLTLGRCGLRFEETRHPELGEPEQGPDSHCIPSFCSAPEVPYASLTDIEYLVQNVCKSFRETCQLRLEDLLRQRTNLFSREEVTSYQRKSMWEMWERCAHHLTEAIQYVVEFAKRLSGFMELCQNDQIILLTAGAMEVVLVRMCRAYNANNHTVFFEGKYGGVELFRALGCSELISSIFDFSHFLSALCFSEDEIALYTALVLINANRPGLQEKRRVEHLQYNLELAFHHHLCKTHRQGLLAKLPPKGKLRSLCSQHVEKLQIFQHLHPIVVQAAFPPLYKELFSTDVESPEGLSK
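Read-out: Photinus luciferase luminescence; inhibitors lower reporter signal. Insect Schneider cells with Gal4-ROR gamma fusion under metallothionein promoter, UAS reporter; 700 uM final copper sulfate induction, 20 hr, ambient temperature.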
* hit, by the source's call; i = inactive; ? = inconclusive; . = no result given; [ ] = remark or other dose. Shown are actives, neighbours in structure and some others; about 10% of the full set was active somewhere. Calls come from the whole dose curve; as a rule, active = well fitted curve in the direction sought with a large enough effect; inconclusive = small, poorly fitted or top-dose-only effect, or another doubt; inactive = no such curve, though single readings can be large; an effect the other way counts as inactive or inconclusive. Potency is the fitted concentration of half-maximal effect.

SMILES	KB-3-1 cytotox	MCF10A rerep	SW480 rereplic	VP16 counter	KB-V1 MDR tox	RORgamma inh
CO[C@H]1COC(=O)[C@H](C)NC(=O)C/C=C\[C@@H](C)[C@@H](NS(=O)(=O)c2ccc(C)cc2)COC(=O)C/C=C\[C@@H]1C	.	.	.	-4%[10 µM]	.	-6%[10 µM]
c1ccc(N=c2nc(-c3ccccc3)n(-c3ccccc3)s2)cc1	?	.	.	.	16µM*	.
Cc1cccc(N2CCN(C(=S)c3ccc4c(c3)OCO4)CC2)c1	10µM*	1.3µM*	6.5µM*	.	i	.
CCc1ccccc1NC(=O)CN(C)C(=O)Cn1ncc(Cl)c(Cl)c1=O	?	5.8µM*	6.5µM*	-8%	?	?
C/C(=N\N=C(c1ccccc1)c1ccccc1)c1ccco1	i	3%	9%	-5%	i	11%
Cc1cc(Cl)ccc1Oc1ncc(-c2ccc(Cl)cc2)cn1	i	26%	3%	-3%	18µM*	13%
Cc1ccc(-n2c(-c3ccc(Br)cc3)n[nH]c2=S)c(C)c1	i	.	.	.	?	.
CCOc1ccc2nc(N/C(N)=N/C(=S)Nc3cccc(OC)c3)nc(C)c2c1	i	10%	?	?	i	0.79µM*
N=C1/C(=C\c2ccc(-c3cccc(C(=O)O)c3)o2)C(=O)N=C2SC=C(c3ccccc3)N12	i	3.3µM*	8.2µM*	3%	i	20%
Cc1sc2ncn(CC(=O)Nc3cccc(C(F)(F)F)c3)c(=O)c2c1S(=O)(=O)N1CCN(C)CC1	i	.	.	.	i	.
COC(=O)[C@]12CCCCC=C1N(Cc1ccc(Cl)cc1Cl)C(=O)[C@H](CC(=O)N1CCC(c3ccccc3)CC1)C2	?	.	.	.	i	.
C=CCOC(=O)N[C@@H](CCc1ccccc1)C(C(C)=O)C(C)=O	.	.	.	-8%	.	16%
COc1ccc(-c2ccc(SCC(=O)c3cccs3)nn2)cc1OC	i	4%	3%	5%	2.3µM*	40%
O=C(N/N=C/c1ccccn1)c1cccc(S(=O)(=O)Nc2ccccc2Cl)c1	i	13%	-2%	?	i	20µM*
COc1cc2nc(CC(O)c3nc4cc(OC)c(OC)cc4[nH]3)[nH]c2cc1OC (centres undefined)	i	.	.	.	i	.
CCCn1c(SCC(=O)Nc2ccccc2N2CCCCC2)nc2c1c(=O)n(C)c(=O)n2C	i	3%	5%	-6%	?	-13%
N#Cc1nc(N2CCCC2)nc(N(c2ccccc2)c2ccccc2)n1	i	.	.	.	i	.
Cc1ccc(Cl)cc1Nc1nc(-c2sc(NC(=O)C(C)(C)C)nc2C)cs1	?	-26%	22%	11µM*	i	?
Cn1cc(Cl)c(C(=O)Nc2nc3ccccc3s2)n1	i	-12%	2%	?	18µM*	-85%
COCCn1c(=N)c(C(=O)NCCc2ccccc2)cc2c(=O)n3cccc(C)c3nc21	i	?	1.8µM*	.	i	.
CCC(=O)Nc1cccc2cccnc12	i	3%	-39%	-12%[10 µM]	i	-18%
CCC(=O)c1ccc(N2CCN(C(=O)c3ccc(Br)cc3)CC2)c(F)c1	i	4%	-1%	?	15µM*	?
O=c1[nH]c2ccccc2n1CCCOc1ccccc1	i	0%	-15%	3%	i	41%
S=C(NCc1ccccc1)NN1CCOCC1	i	5%	-18%	3%[10 µM]	i	?
Cc1cc2cc(CN(Cc3cccs3)C(c3nnnn3C(C)(C)C)C(C)C)c3nnnn3c2cc1C (centres undefined)	i	2%	-3%	-8%	1.8µM*	?
SMILES	KB-3-1 cytotox	MCF10A rerep	SW480 rereplic	VP16 counter	KB-V1 MDR tox	RORgamma inh
CCCCC/C=C\C/C=C\C/C=C\CCCCCCC(=O)O[C@H](COCCCCCCCCCCCCCCCC)COP(=O)([O-])OCC[N+](C)(C)C	.	.	.	-2%	.	-21%
CN1CCN(c2nc(-c3cccnc3)nc3scc(-c4ccccc4)c23)CC1	i	18µM*	?	-9%	i	-1%
CCOC(=O)c1scc(-c2ccccc2)c1S(=O)(=O)N1CCN(c2ccc(Cl)cc2)CC1	i	.	.	.	i	.
COc1ccc(/C=C2\CCc3ccccc3C2=O)cc1Cn1nc(C)cc1C	?	?	?	?	18µM*	?
N/N=C(/Cc1nc2ccccc2[nH]1)c1ccc([N+](=O)[O-])cc1	i	-2%	-3%	?	?	14µM*
CCn1cnc2cc(NCc3ccc(Cl)cc3)ccc21	i	10%	0%	-6%	i	-25%
Cc1ccc(NC(=O)CCl)cc1S(=O)(=O)N1CCCCCC1	?	?	?	?	?	11µM*
O=C(N/N=C/c1cccc([N+](=O)[O-])c1)c1c[nH]c2ccccc12	i	0%	-7%	-8%	i	?
COc1cccc(NC(=O)c2cc3ccccc3oc2=O)c1	i	1%	-12%	10µM*	i	6.3µM*
NNC(=O)Cc1cccc2ccc(Cl)cc12	i	.	.	.	i	.
Cc1ccc(N=Cc2cc(Br)cc(Cl)c2O)cc1	i	10%	-2%	0%	i	11µM*
Cc1nc(NC(=O)c2ccccc2)sc1C	i	-1%	-17%	-16%	i	?
CCOc1[nH]n(-c2ccccc2)c(=O)c1C=Nc1ccccc1	i	23µM*	?	-4%	?	9%
CCOCCc1nnc(NC(=O)C(=O)c2cc(C)n(-c3ccc(C)c(C)c3)c2C)s1	i	.	.	.	i	.
Oc1ccc(/C=N/NC(=S)N2CCOCC2)cc1	i	?	?	?	i	1.1µM*
CC(=O)NNc1ncnc2c1cnn2-c1ccccc1	i	11%	7%	-14%	i	-33%
Cc1ccc(-c2oc3ccccc3c(=O)c2O)cc1	21µM*	26µM*	8%	13µM*	?	4µM*
COc1cc(CCC(=O)Nc2nnc(C)s2)cc(OC)c1OC	?	10µM*	6.5µM*	-4%	?	12%
O=C(CNC(=O)c1ccc(Cl)cc1)NC1CCCCC1	i	1%	8.2µM*	-10%	i	4%
Cc1cccc(-n2c(Cn3nc(C)c([N+](=O)[O-])c3C)n[nH]c2=S)c1	i	?	-4%	-5%	?	11µM*
O=C(NCc1nnnn1-c1ccc(F)c(F)c1)c1cc2ccccc2o1	i	-6%	-13%	.	?	.
O=C(N/N=C/c1cccc2ccccc12)c1cc2ccccc2o1	?	12µM*	114%	.	?	.
CN(C)CCCN(C(=O)c1ccc2c(c1)OCCO2)c1nc2ccc(Cl)cc2s1	.	.	.	?	.	-6%
CC(=O)Nc1cc2nn(-c3ccccc3)nc2cc1Cl	i	?	4%	-1%	i	?
CCCCn1c(N)c(N(CC(C)C)C(=O)c2cc3c(s2)CCCCC3)c(=O)[nH]c1=O	i	-2%	7.3µM*	.	i	.
CO/N=C/C(=N\Nc1ccc(OC)cc1)C(=O)c1ccc(OC)cc1	?	14%	?	-4%	12µM*	-2%
